Consider 38 targets from the supplement of paper PMC12819154, “High-throughput peptide-centric local stability assay extends protein–ligand identification to membrane proteins, tissues and bacteria” (Nature Structural & Molecular Biology, 2025).

UniProt A6X919, sequence (A6X919 whole entry): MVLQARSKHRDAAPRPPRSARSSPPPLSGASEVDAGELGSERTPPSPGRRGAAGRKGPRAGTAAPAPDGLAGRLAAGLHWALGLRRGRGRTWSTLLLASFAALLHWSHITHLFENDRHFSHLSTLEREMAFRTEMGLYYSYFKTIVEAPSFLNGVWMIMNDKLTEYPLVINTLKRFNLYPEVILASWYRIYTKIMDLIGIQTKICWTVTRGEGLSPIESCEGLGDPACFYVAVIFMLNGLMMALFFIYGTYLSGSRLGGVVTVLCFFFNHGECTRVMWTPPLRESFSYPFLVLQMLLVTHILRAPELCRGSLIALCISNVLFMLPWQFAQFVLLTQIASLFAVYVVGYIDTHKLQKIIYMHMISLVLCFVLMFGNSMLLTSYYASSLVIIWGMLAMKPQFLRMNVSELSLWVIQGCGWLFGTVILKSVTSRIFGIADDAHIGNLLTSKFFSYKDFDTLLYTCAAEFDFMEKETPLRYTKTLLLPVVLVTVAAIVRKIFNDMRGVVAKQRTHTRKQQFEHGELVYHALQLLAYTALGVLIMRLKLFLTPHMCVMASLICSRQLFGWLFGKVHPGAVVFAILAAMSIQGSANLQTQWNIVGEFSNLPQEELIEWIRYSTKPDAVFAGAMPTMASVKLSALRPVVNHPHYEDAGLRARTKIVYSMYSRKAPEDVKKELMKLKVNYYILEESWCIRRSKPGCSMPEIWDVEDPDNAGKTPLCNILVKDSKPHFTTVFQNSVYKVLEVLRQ
UniProt O35493, sequence (O35493 whole entry, looked up): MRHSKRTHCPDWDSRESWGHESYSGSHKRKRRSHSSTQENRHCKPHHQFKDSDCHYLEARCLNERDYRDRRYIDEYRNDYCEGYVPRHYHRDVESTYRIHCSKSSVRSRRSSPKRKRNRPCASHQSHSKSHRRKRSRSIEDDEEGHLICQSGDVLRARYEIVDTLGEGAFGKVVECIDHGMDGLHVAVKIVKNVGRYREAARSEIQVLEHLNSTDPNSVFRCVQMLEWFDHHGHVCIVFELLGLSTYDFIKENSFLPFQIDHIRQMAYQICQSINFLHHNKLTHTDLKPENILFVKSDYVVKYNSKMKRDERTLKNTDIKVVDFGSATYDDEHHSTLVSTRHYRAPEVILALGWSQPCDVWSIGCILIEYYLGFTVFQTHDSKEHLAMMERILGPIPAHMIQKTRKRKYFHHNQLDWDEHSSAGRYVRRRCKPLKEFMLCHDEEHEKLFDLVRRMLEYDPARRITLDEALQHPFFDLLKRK
UniProt P47802, sequence (P47802 whole entry): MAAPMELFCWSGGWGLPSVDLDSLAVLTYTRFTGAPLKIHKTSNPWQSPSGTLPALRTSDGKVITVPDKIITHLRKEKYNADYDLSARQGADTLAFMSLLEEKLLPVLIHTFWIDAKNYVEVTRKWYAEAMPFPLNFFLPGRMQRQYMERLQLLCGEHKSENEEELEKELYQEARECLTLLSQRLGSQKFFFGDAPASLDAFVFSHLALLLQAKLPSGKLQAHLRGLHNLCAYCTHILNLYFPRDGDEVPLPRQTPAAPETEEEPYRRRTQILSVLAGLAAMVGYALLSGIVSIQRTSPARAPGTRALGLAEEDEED
UniProt P14685, sequence (P14685 whole entry): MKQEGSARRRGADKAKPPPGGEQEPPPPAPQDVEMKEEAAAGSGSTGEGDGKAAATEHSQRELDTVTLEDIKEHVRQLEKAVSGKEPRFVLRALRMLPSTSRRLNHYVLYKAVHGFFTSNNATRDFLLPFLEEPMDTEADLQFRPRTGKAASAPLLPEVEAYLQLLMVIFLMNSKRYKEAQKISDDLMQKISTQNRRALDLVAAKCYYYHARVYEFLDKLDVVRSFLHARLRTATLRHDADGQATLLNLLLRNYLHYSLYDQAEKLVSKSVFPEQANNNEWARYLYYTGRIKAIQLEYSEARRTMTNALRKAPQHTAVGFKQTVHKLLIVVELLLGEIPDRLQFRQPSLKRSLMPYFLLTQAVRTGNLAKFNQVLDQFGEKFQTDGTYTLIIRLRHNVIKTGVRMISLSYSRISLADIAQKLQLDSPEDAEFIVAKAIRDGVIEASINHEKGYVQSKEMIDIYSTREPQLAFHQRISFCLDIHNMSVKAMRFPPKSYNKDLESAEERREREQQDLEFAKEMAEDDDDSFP
UniProt Q9D0I9, sequence (Q9D0I9 whole entry): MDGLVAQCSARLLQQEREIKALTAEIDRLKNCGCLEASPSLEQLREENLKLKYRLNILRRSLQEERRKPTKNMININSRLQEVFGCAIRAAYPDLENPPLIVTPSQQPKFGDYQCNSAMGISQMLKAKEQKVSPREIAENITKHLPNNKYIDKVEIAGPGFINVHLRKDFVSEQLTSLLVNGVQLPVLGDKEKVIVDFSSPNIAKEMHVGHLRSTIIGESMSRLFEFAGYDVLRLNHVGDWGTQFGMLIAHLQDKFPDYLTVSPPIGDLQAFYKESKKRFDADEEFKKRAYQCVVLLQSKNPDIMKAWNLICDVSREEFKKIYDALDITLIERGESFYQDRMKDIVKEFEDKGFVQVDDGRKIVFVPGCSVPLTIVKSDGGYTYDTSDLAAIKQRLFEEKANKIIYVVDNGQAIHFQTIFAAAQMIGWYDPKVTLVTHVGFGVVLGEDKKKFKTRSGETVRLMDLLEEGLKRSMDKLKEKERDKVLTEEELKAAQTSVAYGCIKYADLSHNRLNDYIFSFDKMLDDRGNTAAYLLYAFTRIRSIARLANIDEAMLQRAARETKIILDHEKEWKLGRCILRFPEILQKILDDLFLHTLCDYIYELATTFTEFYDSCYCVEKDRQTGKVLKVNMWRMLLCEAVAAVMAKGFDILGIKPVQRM
UniProt Q68FL6, sequence (Q68FL6 whole entry): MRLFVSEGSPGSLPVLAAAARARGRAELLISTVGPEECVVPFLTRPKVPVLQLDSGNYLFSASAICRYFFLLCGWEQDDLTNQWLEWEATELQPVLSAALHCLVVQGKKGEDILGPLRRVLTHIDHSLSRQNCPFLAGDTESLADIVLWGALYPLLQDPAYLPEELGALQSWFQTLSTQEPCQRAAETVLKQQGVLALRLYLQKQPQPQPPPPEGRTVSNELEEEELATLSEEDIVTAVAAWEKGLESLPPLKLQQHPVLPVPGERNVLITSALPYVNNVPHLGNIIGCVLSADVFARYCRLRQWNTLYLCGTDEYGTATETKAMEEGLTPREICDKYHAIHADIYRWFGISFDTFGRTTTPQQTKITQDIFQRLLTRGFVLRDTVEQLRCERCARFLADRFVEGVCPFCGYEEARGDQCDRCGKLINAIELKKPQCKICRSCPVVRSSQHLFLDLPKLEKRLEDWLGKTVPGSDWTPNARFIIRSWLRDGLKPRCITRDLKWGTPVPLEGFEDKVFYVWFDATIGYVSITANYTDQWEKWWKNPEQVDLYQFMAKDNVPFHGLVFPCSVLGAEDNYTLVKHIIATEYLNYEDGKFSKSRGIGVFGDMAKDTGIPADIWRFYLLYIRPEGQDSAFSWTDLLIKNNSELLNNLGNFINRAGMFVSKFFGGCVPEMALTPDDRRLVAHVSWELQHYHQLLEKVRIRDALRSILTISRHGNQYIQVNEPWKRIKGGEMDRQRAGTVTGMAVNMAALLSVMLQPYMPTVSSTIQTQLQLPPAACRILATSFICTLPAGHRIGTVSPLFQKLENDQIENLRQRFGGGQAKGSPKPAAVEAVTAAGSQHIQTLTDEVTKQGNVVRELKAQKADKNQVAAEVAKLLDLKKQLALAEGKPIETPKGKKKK
UniProt Q9QZS5, sequence (Q9QZS5 whole entry): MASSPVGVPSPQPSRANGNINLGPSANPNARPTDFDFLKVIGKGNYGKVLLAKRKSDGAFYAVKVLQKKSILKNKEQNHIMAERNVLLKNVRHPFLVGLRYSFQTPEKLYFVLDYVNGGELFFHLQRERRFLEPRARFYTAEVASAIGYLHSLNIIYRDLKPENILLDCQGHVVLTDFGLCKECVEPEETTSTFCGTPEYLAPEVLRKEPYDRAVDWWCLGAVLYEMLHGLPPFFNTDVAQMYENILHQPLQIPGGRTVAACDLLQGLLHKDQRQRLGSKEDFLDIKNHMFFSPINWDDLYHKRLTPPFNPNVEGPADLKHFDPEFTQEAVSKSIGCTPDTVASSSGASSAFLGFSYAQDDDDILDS
UniProt Q8JZY4, sequence (Q8JZY4 whole entry): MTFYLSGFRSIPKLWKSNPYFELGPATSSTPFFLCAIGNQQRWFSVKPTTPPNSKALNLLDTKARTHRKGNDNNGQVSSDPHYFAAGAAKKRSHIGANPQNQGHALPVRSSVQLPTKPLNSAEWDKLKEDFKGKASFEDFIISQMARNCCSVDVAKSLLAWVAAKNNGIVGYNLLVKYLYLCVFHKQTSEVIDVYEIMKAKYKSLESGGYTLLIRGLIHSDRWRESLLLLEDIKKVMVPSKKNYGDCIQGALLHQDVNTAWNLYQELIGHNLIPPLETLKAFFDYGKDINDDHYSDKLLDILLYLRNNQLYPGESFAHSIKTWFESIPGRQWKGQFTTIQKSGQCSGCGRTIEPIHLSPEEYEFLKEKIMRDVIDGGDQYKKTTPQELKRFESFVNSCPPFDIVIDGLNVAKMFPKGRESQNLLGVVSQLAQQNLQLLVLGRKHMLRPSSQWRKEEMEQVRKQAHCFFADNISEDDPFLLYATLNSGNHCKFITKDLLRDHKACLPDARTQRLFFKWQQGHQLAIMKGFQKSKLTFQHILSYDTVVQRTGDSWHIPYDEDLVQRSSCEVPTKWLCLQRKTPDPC
UniProt Q9JK48, sequence (Q9JK48 whole entry): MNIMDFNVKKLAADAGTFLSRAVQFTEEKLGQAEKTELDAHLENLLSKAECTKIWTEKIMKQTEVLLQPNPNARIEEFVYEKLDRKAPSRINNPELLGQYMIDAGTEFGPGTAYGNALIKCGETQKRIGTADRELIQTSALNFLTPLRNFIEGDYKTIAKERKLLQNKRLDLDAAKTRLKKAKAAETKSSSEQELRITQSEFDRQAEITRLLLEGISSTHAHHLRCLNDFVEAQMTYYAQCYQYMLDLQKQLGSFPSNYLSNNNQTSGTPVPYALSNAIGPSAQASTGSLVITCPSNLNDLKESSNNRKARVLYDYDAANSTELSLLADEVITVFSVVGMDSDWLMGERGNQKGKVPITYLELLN

Compound in this test: CN[C@@H]1C[C@H]2O[C@@](C)([C@@H]1OC)n1c3ccccc3c3c4c(c5c6ccccc6n2c5c31)C(=O)NC4 [staurosporine]
Nature of the test: log2 fold change of tryptic peptide abundance, ligand vs vehicle (limited proteolysis) (log2 ratio); higher = more trypsin-susceptible (destabilized). As to conditions: ligand concentration: 20 uM; sample: mouse liver crude lysate; replicate design: treated separately.
As to “UniProt P14685 (peptide sequence: ISLADIAQK, peptide start residue: 413)”, the log2 fold change is -0.355. Turning to “UniProt Q60648 (peptide sequence: IQSILSSGGK, peptide start residue: 170)”, the log2 fold change was -0.484.

In the case of “UniProt Q9JK48 (peptide sequence: NFIEGDYK, peptide start residue: 149)”, the log2 fold change came out at 0.247.

As to “UniProt Q6PF93 (peptide sequence: LQALLGDNEK, peptide start residue: 573)”, the log2 fold change is -0.345. Turning to “UniProt Q9WV55 (peptide sequence: KVAHSDKPGSTSAVSFR, peptide start residue: 205)”, the log2 fold change came to 0.313. For “UniProt Q6PGL7 (peptide sequence: RPTSFADELAAR, peptide start residue: 281)”, the log2 fold change was -0.483. The value for “UniProt Q03963 (peptide sequence: DLKPGNIFLVDER, peptide start residue: 376)” was -1.55; that for “UniProt Q07417 (peptide sequence: GISAFLVPMPTPGLTLGKKEDK, peptide start residue: 209)” was 0.268. On to “UniProt P47802 (peptide sequence: EKYNADYDLSAR, peptide start residue: 77)”, for which the log2 fold change is -0.346. With “UniProt Q9JM62 (peptide sequence: NVATEALGALEAR, peptide start residue: 16)”, the log2 fold change came out at 0.439. “UniProt P54823 (peptide sequence: LDLKKDNIQAMVIVPTR, peptide start residue: 158)”: the log2 fold change was 1.16. Turning to “UniProt Q9JM52 (peptide sequence: GNALKEDCIAYICR, peptide start residue: 122)”, the log2 fold change was -0.672.

For “UniProt Q8VDP6 (peptide sequence: MIDLSGNPVLR, peptide start residue: 122)”, the log2 fold change worked out at 0.341. For “UniProt Q9QZS5 (peptide sequence: TVAACDLLQGLLHKDQR, peptide start residue: 258)”, the log2 fold change is -2.7. Take “UniProt O70291 (peptide sequence: DLKPENILLDDHGHIR, peptide start residue: 311)”: the log2 fold change was -1.62. As to “UniProt Q9Z1M4 (peptide sequence: IGPHCFELLSVLGK, peptide start residue: 62)”, the log2 fold change is -0.47. The value for “UniProt P56657 (peptide sequence: NHMPYTNAMVHEVQR, peptide start residue: 343)” was -0.322. As for “UniProt Q6PDI5 (peptide sequence: NLTSNMWR, peptide start residue: 1165)”, the log2 fold change was determined as 0.284. With “UniProt Q8BPM2 (peptide sequence: LLTHTFVGQPGLSR, peptide start residue: 271)”, the log2 fold change was -1.27.

Consider “UniProt A6X919 (peptide sequence: AGTAAPAPDGLAGR, peptide start residue: 60)”, for which the log2 fold change stood at 0.335. On to “UniProt Q9WV60 (peptide sequence: LCDSGELVAIKK, peptide start residue: 75)”, for which the log2 fold change is -4.12.

In the case of “UniProt O35493 (peptide sequence: ILGPIPAHMIQK, peptide start residue: 392)”, the log2 fold change was -2.87.

As for “UniProt Q9D0I9 (peptide sequence: GFDILGIKPVQR, peptide start residue: 648)”, the log2 fold change came out at 0.372. The same measure for “UniProt Q61083 (peptide sequence: LLGQGAFGR, peptide start residue: 361)”: -1.9; for “UniProt P97742 (peptide sequence: IWMAMVK, peptide start residue: 149)”: 0.562; for “UniProt P43142 (peptide sequence: YLPKEQAR, peptide start residue: 334)”: -0.325.

“UniProt O88630 (peptide sequence: MNTLANRFPAVNSLIQR, peptide start residue: 205)”: the log2 fold change was determined as 0.676.

Consider “UniProt Q9DB41 (peptide sequence: GAAVNLTLVTPEK, peptide start residue: 68)”, for which the log2 fold change turned out to be 0.677.

Regarding “UniProt Q64028 (peptide sequence: PQIAQMSLYER, peptide start residue: 24)”, the log2 fold change is 0.725. With “UniProt Q68FL6 (peptide sequence: GIGVFGDMAK, peptide start residue: 601)”, the log2 fold change was found to be 0.564. The same measure for “UniProt Q61136 (peptide sequence: LNDADPDDKFHCLR, peptide start residue: 739)”: -1.19; for “UniProt Q8JZY4 (peptide sequence: YLYLCVFHK, peptide start residue: 178)”: 0.47. As to “UniProt Q62393 (peptide sequence: GWQDVTATNAYK, peptide start residue: 125)”, the log2 fold change amounted to 0.581. Consider “UniProt Q8VCC2 (peptide sequence: LAELFTNQR, peptide start residue: 97)”, for which the log2 fold change was -0.315. Take “UniProt Q99KH8 (peptide sequence: GEPPHSELHPMK, peptide start residue: 215)”: the log2 fold change is -1.74. Regarding “UniProt O08648 (peptide sequence: IFEGIKHPNLVR, peptide start residue: 1382)”, the log2 fold change was -0.814. Regarding “UniProt P09813 (peptide sequence: THEQLTPLVR, peptide start residue: 68)”, the log2 fold change was found to be 0.46. The same measure for “UniProt Q8JZR0 (peptide sequence: GYLKDPEK, peptide start residue: 503)”: 0.616.
